Our source for the outcome values is PubChem BioAssay AID2284172 (EPA ToxCast).

The source made the active and inactive calls. The calls were made as follows: active = hit-call score of the fitted dose curve at least 0.9, where 1 is the maximum; inactive = score below 0.9.

The target of this test is rat Cav1.2 (L-type), conducted at France lab site, Cacna1a (gene 25398) (UniProt P54282). The test is described as follows: ERF_FR_IC_rCACNA1C_Dihydropyridine: Eurofins (ERF) Calcium Ion Channel Binding (Dihydropyridine Site) LeadHunter Assay for rat Cav1.2 (L-type), conducted at France lab site. The protocol:
ERF_FR_IC_rCACNA1C_Dihydropyridine is a biochemical, single-readout assay that uses extracted gene-proteins in a cell-free assay. Measurements were taken 1.5 hour after chemical dosing in a 96-well plate. See Cav1.2 (L-type) Rat Calcium Ion Channel Binding (Dihydropyridine Site) Assay, Cerep.ERF_FR_IC_rCACNA1C_Dihydropyridine is an assay component calculated from the ERF_FR_IC_rCACNA1C_Dihydropyridine assay. It is designed to measure radioligand binding using a type of binding reporter as detected by scintillation counting with radiometry technology.Data from the assay component ERF_FR_IC_rCACNA1C_Dihydropyridine was analyzed at the assay endpoint, ERF_FR_IC_rCACNA1C_Dihydropyridine, in the positive analysis fitting direction relative to DMSO as the negative control and baseline of activity. Using a type of binding reporter, loss-of-signal activity can be used to understand changes in binding as they relate to gene CACNA1C. To generalize the intended target to other relatable targets, this assay endpoint is annotated to the ion channel intended target family, where the subfamily is voltage gated (Calcium).
Rat brain cells are incubated for 90 minutes at room temprature with [3H]nitrendipine (0.25 nM) ligand and Nitrendipine as control inhibitor. Test Sample Requirements: Minimum for 1) Screen: 60 ul of 10 mM stock -OR- 1 mg (pre-weighed) for 10 uM final testing. […]

Sequence of rat Cav1.2 (L-type), conducted at France lab site, Cacna1a (gene 25398) (P54282 whole entry, looked up): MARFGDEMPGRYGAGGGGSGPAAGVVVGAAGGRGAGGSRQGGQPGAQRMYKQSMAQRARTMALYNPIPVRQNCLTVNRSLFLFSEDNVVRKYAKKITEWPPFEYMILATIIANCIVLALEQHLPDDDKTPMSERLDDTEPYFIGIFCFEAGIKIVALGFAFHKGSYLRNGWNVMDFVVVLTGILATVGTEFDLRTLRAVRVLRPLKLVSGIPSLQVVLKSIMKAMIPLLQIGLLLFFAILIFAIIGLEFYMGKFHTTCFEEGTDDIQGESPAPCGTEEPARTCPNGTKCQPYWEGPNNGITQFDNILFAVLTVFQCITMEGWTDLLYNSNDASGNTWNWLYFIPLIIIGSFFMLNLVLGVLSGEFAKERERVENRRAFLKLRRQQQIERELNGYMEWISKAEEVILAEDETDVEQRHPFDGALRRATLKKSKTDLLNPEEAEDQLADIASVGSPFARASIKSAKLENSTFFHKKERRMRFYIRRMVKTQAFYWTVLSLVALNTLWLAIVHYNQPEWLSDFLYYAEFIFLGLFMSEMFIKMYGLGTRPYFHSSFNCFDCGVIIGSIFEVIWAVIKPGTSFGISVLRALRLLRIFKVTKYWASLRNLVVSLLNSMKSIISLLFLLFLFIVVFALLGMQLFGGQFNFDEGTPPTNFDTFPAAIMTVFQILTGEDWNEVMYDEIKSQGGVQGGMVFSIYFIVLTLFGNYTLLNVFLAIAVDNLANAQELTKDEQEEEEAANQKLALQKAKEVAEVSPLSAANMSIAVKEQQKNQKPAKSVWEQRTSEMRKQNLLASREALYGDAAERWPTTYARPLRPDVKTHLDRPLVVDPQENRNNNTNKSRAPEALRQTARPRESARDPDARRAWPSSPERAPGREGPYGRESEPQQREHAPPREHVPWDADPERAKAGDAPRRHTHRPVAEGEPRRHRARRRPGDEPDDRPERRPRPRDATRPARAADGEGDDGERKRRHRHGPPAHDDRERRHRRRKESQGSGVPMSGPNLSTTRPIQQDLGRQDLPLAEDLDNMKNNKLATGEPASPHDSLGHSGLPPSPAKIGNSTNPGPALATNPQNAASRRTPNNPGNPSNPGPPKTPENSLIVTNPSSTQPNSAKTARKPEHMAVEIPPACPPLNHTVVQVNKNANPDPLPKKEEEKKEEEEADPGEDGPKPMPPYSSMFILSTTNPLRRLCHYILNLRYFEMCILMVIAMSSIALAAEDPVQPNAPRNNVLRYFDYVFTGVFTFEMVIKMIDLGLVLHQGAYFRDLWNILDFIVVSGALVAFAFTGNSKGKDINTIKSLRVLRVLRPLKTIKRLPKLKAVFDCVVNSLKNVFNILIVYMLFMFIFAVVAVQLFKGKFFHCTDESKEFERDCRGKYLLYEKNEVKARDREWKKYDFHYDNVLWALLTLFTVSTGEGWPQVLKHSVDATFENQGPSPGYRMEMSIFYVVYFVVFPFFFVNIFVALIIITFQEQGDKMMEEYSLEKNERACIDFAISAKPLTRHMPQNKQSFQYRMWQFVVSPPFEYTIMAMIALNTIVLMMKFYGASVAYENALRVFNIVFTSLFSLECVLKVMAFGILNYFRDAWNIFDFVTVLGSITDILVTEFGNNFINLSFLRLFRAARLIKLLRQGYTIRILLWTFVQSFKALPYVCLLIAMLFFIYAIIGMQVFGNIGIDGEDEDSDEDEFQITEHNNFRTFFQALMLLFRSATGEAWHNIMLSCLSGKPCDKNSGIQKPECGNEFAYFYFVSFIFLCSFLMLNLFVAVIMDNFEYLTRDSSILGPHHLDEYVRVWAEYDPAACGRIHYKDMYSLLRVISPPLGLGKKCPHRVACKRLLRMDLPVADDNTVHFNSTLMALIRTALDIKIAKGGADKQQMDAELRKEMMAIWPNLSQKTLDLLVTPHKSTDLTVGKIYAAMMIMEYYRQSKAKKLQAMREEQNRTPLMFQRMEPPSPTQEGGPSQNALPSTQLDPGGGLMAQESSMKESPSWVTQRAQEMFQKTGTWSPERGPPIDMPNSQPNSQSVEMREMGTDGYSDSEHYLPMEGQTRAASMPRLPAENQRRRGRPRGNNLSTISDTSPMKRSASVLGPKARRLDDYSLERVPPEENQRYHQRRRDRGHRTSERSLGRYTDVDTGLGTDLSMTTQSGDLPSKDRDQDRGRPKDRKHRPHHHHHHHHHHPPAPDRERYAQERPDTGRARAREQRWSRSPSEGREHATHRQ

With `CCCCC[C@H](O)CC(=O)CCc1ccc(O)c(OC)c1`, the outcome was inactive.
